Laboratory results published in PubChem BioAssay AID1159580 (chemical genetic matrix, 2015).
Several values for one entry are separate records, joined by “and”; a condition that tells them apart may be missing. Identical values can stand only once. Out of some 5,500 compounds screened, about 2,000 (36%) were called active. About 18% were inconclusive and are not listed. No stated cut-off is given here; in the data, active means normalized growth mostly below about 0.91 (no sharp cut-off); inconclusive means no clear call, values can overlap the other calls; inactive means mostly above about 0.92. This is one part of the list.

Assay: chemical genetic growth profiling, strain panel (AID 1159580);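 further: tested at 20 µM; growth read once vehicle control cultures reached saturation at 30 °C; 1 = growth at the plate median or of vehicle wells; lower values mean less growth of the strain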
Settings: growth OD

Measured: normalized growth

O=[N+]([O-])c1cc(O)c(O)c([N+](=O)[O-])c1
inactive: S. cerevisiae deletion strains, locus YJL187C, strain SWE1 (second series), active compounds read low 1.02 | S. cerevisiae deletion strains, locus YJL187C, strain SWE1, active compounds read low 1.01 | S. cerevisiae deletion strains, locus YJR075W, strain HOC1, active compounds read low 1.05 | S. cerevisiae deletion strains, locus YKL009W, strain mrt4, active compounds read low 1.01 | S. cerevisiae deletion strains, locus YKL068W, active compounds read low 0.974 | S. cerevisiae deletion strains, locus YKL085W, strain MDH1 (second series), active compounds read low 0.97 | S. cerevisiae deletion strains, locus YKL085W, strain MDH1, active compounds read low 0.97 | S. cerevisiae deletion strains, locus YKL160W, strain elf1, active compounds read low 1 | S. cerevisiae deletion strains, locus YKR001C, strain vps1, active compounds read low 1 | S. cerevisiae deletion strains, locus YKR026C, strain gcn3, active compounds read low 1.01 | S. cerevisiae deletion strains, locus YKR091W, strain srl3, active compounds read low 1.01 | S. cerevisiae deletion strains, locus YLL001W, strain dnm1, active compounds read low 1.01 | S. cerevisiae deletion strains, locus YLL026W, active compounds read low 0.999 | S. cerevisiae deletion strains, locus YLL041C, strain sdh2, active compounds read low 1.01 | S. cerevisiae deletion strains, locus YLR027C, strain aat2, active compounds read low 1.02 | S. cerevisiae deletion strains, locus YLR039C, strain RIC1, active compounds read low 0.958 | S. cerevisiae deletion strains, locus YLR058C, strain SHM2, active compounds read low 1.01 | S. cerevisiae deletion strains, locus YLR102C, strain apc9, active compounds read low 0.98 | S. cerevisiae deletion strains, locus YLR221C, strain rsa3, active compounds read low 1.06 | S. cerevisiae deletion strains, locus YLR258W, strain gsy2, active compounds read low 1.06 | S. cerevisiae deletion strains, locus YLR262C, strain YPT6 (second series), active compounds read low 0.996 | S. cerevisiae deletion strains, locus YLR262C, strain YPT6, active compounds read low 0.959 | S. cerevisiae deletion strains, locus YLR268W, strain sec22, active compounds read low 0.972 | S. cerevisiae deletion strains, locus YLR320W, strain mms22, active compounds read low 1.06 | S. cerevisiae deletion strains, locus YLR330W, strain CHS5, active compounds read low 1.01 | S. cerevisiae deletion strains, locus YLR342W, strain FKS1 (second series), active compounds read low 0.951 | S. cerevisiae deletion strains, locus YLR342W, strain FKS1, active compounds read low 1.01 | S. cerevisiae deletion strains, locus YLR357W, strain rsc2, active compounds read low 1.03 | S. cerevisiae deletion strains, locus YLR370C, strain arc18, active compounds read low 1.01 | S. cerevisiae deletion strains, locus YLR371W, strain rom2, active compounds read low 0.979 | S. cerevisiae deletion strains, locus YLR384C, strain iki3, active compounds read low 1.01 | S. cerevisiae deletion strains, locus YLR418C, strain cdc73, active compounds read low 0.908 | S. cerevisiae deletion strains, locus YML016C, strain PPZ1, active compounds read low 1.01 | S. cerevisiae deletion strains, locus YML032C, strain rad52, active compounds read low 1.01 | S. cerevisiae deletion strains, locus YML120C, strain ndi1, active compounds read low 1.03 | S. cerevisiae deletion strains, locus YML124C, strain tub3, active compounds read low 0.973 | S. cerevisiae deletion strains, locus YMR058W, strain fet3, active compounds read low 1.04 | S. cerevisiae deletion strains, locus YMR078C, strain ctf18, active compounds read low 0.985 | S. cerevisiae deletion strains, locus YMR125W, strain sto1, active compounds read low 1.01 | S. cerevisiae deletion strains, locus YMR129W, active compounds read low 1.01 | S. cerevisiae deletion strains, locus YMR205C, strain PFK2, active compounds read low 1.01 | S. cerevisiae deletion strains, locus YMR223W, strain ubp8, active compounds read low 0.971 | S. cerevisiae deletion strains, locus YMR231W, strain pep5, active compounds read low 1.02 | S. cerevisiae deletion strains, locus YMR263W, strain SAP30, active compounds read low 1.02 | S. cerevisiae deletion strains, locus YMR307W, strain GAS1, active compounds read low 0.97 and 1.01 | S. cerevisiae deletion strains, locus YNL067W, strain RPL9B, active compounds read low 1.02 | S. cerevisiae deletion strains, locus YNL071W, strain lat1, active compounds read low 1.02 | S. cerevisiae deletion strains, locus YNL153C, strain GIM3, active compounds read low 1.04 and 0.971 | S. cerevisiae deletion strains, locus YNL175C, strain NOP13, active compounds read low 0.976 | S. cerevisiae deletion strains, locus YNL197C, strain WHI3, active compounds read low 0.95 | S. cerevisiae deletion strains, locus YNL209W, strain ssb2, active compounds read low 1.02 | S. cerevisiae deletion strains, locus YNL224C, strain SQS1, active compounds read low 0.977 | S. cerevisiae deletion strains, locus YNL233W, strain BNI4, active compounds read low 1 | S. cerevisiae deletion strains, locus YNL248C, strain rpa49, active compounds read low 0.983 | S. cerevisiae deletion strains, locus YNL250W, strain rad50, active compounds read low 0.955 | S. cerevisiae deletion strains, locus YNL271C, strain bni1, active compounds read low 0.978 | S. cerevisiae deletion strains, locus YNL298W, strain CLA4, active compounds read low 0.994 | S. cerevisiae deletion strains, locus YNL307C, strain MCK1, active compounds read low 0.989 | S. cerevisiae deletion strains, locus YNL322C, strain KRE1 (second series), active compounds read low 1.02 | S. cerevisiae deletion strains, locus YNL322C, strain KRE1, active compounds read low 1 and 1.01 | S. cerevisiae deletion strains, locus YNR049C, strain mso1, active compounds read low 1 | S. cerevisiae deletion strains, locus YNR052C, strain pop2, active compounds read low 0.996 | S. cerevisiae deletion strains, locus YOL012C, strain htz1 1.22 | S. cerevisiae deletion strains, locus YOL147C, strain pex11, active compounds read low 0.981 | S. cerevisiae deletion strains, locus YOR001W, strain rrp6, active compounds read low 1.01 | S. cerevisiae deletion strains, locus YOR061W, strain CKA2, active compounds read low 1.01 | S. cerevisiae deletion strains, locus YOR069W, strain VPS5, active compounds read low 1 | S. cerevisiae deletion strains, locus YOR070C, strain gyp1, active compounds read low 1.03 | S. cerevisiae deletion strains, locus YOR080W, strain dia2, active compounds read low 1.02 | S. cerevisiae deletion strains, locus YOR083W, strain WHI5 (second series), active compounds read low 0.992 | S. cerevisiae deletion strains, locus YOR083W, strain WHI5, active compounds read low 1.01 | S. cerevisiae deletion strains, locus YOR106W, strain vam3, active compounds read low 0.983 | S. cerevisiae deletion strains, locus YOR136W, strain idh2, active compounds read low 0.981 | S. cerevisiae deletion strains, locus YOR144C, strain elg1, active compounds read low 0.979 | S. cerevisiae deletion strains, locus YOR184W, strain ser1, active compounds read low 0.985 | S. cerevisiae deletion strains, locus YOR265W, strain rbl2, active compounds read low 1.02 | S. cerevisiae deletion strains, locus YOR270C, strain vph1, active compounds read low 0.989 | S. cerevisiae deletion strains, locus YOR290C, strain snf2, active compounds read low 1.02 | S. cerevisiae deletion strains, locus YOR316C, strain cot1, active compounds read low 0.983 | S. cerevisiae deletion strains, locus YPL051W, strain arl3, active compounds read low 1.04 | S. cerevisiae deletion strains, locus YPL055C, strain LGE1, active compounds read low 1.01 and 1.06 | S. cerevisiae deletion strains, locus YPL078C, strain atp4, active compounds read low 0.992 | S. cerevisiae deletion strains, locus YPL106C, strain sse1, active compounds read low 1.07 | S. cerevisiae deletion strains, locus YPL240C, strain hsp82, active compounds read low 0.995 | S. cerevisiae deletion strains, locus YPR119W, strain clb2, active compounds read low 0.972 | S. cerevisiae deletion strains, locus YPR141C, strain kar3, active compounds read low 0.954 | S. cerevisiae deletion strains, locus YPR163C, strain tif3, active compounds read low 0.985 | S. cerevisiae deletion strains, locus YPR167C, strain met16, active compounds read low 0.971 | S. cerevisiae deletion strains, strain wtn01, active compounds read low 0.984 | S. cerevisiae strains, strain wild type, active compounds read low 1.01
